From PubChem BioAssay (NCI) come the findings set out here.

This is part of a sample that, as a whole, favours compounds with a hit. Of some 83,000 tested, about 20% had one in any assay.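 Assay: single dose, 48 h. Readout: percent growth (0 = no net growth; negative = cell death). Active: <10.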 Values without a mark were called inactive. The source made the active and inactive calls.

Test systems include T-47D breast; BT-549 breast; MDA-MB-435 melanoma; SW-620 colon; MCF7 breast; HCT-116 colon; HCC-2998 colon; KM12 colon.
What all share (test): NCI-60 one-dose screen, 48 h (100 = growth as untreated, 0 = no growth, -100 = all killed)
Details in all cases: 10 µM unless noted

Consider `O=C(O)c1cc2ccccc2s1`, for which the growth is 91.9% in the experiment on T-47D breast; 108% in the experiment with BT-549 breast; 104% in the experiment with MDA-MB-435 melanoma; 103% in the experiment on SW-620 colon; 111% in the experiment on MCF7 breast; 105% with HCT-116 colon. Besides, the growth was 107% with HCC-2998 colon and 108% in the experiment with KM12 colon.
On to `C=CCOC(=O)C1=C(C)N(CC)C(=O)N(CC)C1c1c(Cl)n(C)c2ccccc12` (configuration not stated), for which the growth with T-47D breast was 87.6%; in the experiment on BT-549 breast, 89.9%; with MDA-MB-435 melanoma it was 89.1%; in the experiment on SW-620 colon, 84.6%; in the experiment with MCF7 breast it was 79%; in the experiment with HCT-116 colon it was 85.8%. Also, the growth in the experiment with HCC-2998 colon was 78%; in the experiment with KM12 colon, 68.6%.
In the case of `CCOC(=O)c1cnc2sc(-c3ccc(OC)cc3)nc2c1Cl`, the growth in the experiment with T-47D breast is 97.2%; in the experiment with BT-549 breast it was 107%; in the experiment with MDA-MB-435 melanoma, 87.7%; in the experiment with SW-620 colon, 114%; in the experiment with MCF7 breast, 88%; with HCT-116 colon, 87.8%. For the same molecule, the growth is 114% with HCC-2998 colon and 90.7% in the experiment on KM12 colon.
For `COc1cc(CNC(=O)CCCC/C=C/C(C)C)ccc1OCc1cn(-c2cccc([N+](=O)[O-])c2)nn1`, the growth is 72.3% in the experiment on T-47D breast; 96.3% in the experiment with BT-549 breast; 101% in the experiment on MDA-MB-435 melanoma; 97.4% with SW-620 colon; 74.1% in the experiment with MCF7 breast; 42% in the experiment on HCT-116 colon. The growth in the experiment with HCC-2998 colon was 101%; in the experiment with KM12 colon, 91.2%.
As for `O=C(Nc1ncc(Cc2ccc(Cl)cc2)s1)C1=NCCCCN1`, the growth was 92.5% in the experiment on T-47D breast; 104% in the experiment on BT-549 breast; 101% in the experiment on MDA-MB-435 melanoma; 103% with SW-620 colon; 89.1% with MCF7 breast; 100% with HCT-116 colon. Also, the growth is 118% in the experiment with HCC-2998 colon and 103% with KM12 colon.
Turning to `C#CC#CC#CC#CC#CC#CC#CC#CC[C@@H]1OC[C@H](COC(=O)O[C@@H](C(=O)O[C@H]2C[C@@]3(O)[C@@H](OC(=O)c4ccccc4)[C@@H]4[C@]5(OC(C)=O)CO[C@@H]5C[C@H](O)[C@@]4(C)C(=O)[C@H](OC(C)=O)C(=C2C)C3(C)C)[C@@H](NC(=O)c2ccccc2)c2ccccc2)O1`, the growth in the experiment on T-47D breast was 39.1%; with BT-549 breast, 34.6%; with MDA-MB-435 melanoma it was -63.1% (active); in the experiment on SW-620 colon, 28.5%; in the experiment with MCF7 breast, 18%; with HCT-116 colon, 12.5%. Besides, the growth is 19.7% in the experiment with HCC-2998 colon and 9.33% (active) in the experiment on KM12 colon.
Consider `CCN1CCN(C(=O)[C@]23CC[C@@H](C)[C@H](C)[C@@H]2C2=CC[C@@H]4[C@@]5(C)C/C(=C/c6ccncc6)C(=O)C(C)(C)[C@@H]5CC[C@@]4(C)[C@]2(C)CC3)CC1`, for which the growth in the experiment with T-47D breast is 27.1%; in the experiment on BT-549 breast it was 52.2%; in the experiment with MDA-MB-435 melanoma, -51.1% (active); with SW-620 colon, -22.6% (active); in the experiment on MCF7 breast, 4.97% (active); in the experiment with HCT-116 colon it was -51.9% (active). Further, the growth with HCC-2998 colon is -28.9% (active); with KM12 colon it was 5.49% (active).
Take `Oc1ccc(Cc2ccc(O)c3ncccc23)c2cccnc12`: the growth in the experiment with T-47D breast was -3.14% (active); with BT-549 breast it was 29.4%; with MDA-MB-435 melanoma it was 12.6%; with SW-620 colon, 16.7%; with MCF7 breast, 3.18% (active); with HCT-116 colon it was 15.2%. The values for the growth in the experiment with HCC-2998 colon and with KM12 colon were 19.2% and 15.8%, respectively.
For the molecule `COc1cccc(NC(=O)c2sc3nc(C)c(C(=O)c4ccccc4)cc3c2N)c1`, the growth with T-47D breast is 88.6%; with BT-549 breast, 91.8%; in the experiment with MDA-MB-435 melanoma, 29.9%; with SW-620 colon, 91.4%; with MCF7 breast it was 69.5%; with HCT-116 colon, 95.9%. Moreover, the growth with HCC-2998 colon is 109%; in the experiment with KM12 colon, 88%.
In the case of `O=C(/C=C/c1ccc(Cl)cc1)c1ccc(-n2cc(CN3CCN(c4cc5c(cc4F)c(=O)c(C(=O)O)cn5C4CC4)CC3)nn2)cc1`, the growth in the experiment on T-47D breast is 93.4%; in the experiment with BT-549 breast, 90%; in the experiment with MDA-MB-435 melanoma, 82.2%; in the experiment with SW-620 colon it was 81.7%; in the experiment with MCF7 breast it was 51.2%; in the experiment on HCT-116 colon, 2.68% (active). Moreover, the growth in the experiment with HCC-2998 colon is 90.7%; in the experiment on KM12 colon, 86.4%.
As to `c1ccc(-c2cn3nc(-c4c[nH]c5ccccc45)sc3n2)cc1`, the growth with T-47D breast was 62.6%; with BT-549 breast, 91.3%; with MDA-MB-435 melanoma it was 26.5%; with SW-620 colon it was 73.5%; in the experiment with MCF7 breast, 59.1%; with HCT-116 colon, 84.2%. Besides, the growth in the experiment on HCC-2998 colon is 89.6%; with KM12 colon, 58.3%.
`C#Cc1ccc(NC(=O)Cc2ccc(/C=C/C(=O)c3nccn3C)cc2)cc1`: the growth is 69.2% in the experiment on T-47D breast; 71.2% with BT-549 breast; 83.6% in the experiment on MDA-MB-435 melanoma; 15.8% in the experiment with SW-620 colon; 21.5% with MCF7 breast; 21.6% with HCT-116 colon. The growth in the experiment on HCC-2998 colon is 82.3%; in the experiment with KM12 colon, 25.6%.
As to `O=c1ccc2nc(-c3ccccc3)nn(-c3ccccn3)c-2c1`, the growth in the experiment on T-47D breast is -40.9% (active); with BT-549 breast, 108%; in the experiment on MDA-MB-435 melanoma it was 94.6%; in the experiment with MCF7 breast, -37.1% (active); in the experiment with HCT-116 colon, 42.7%; in the experiment with HCC-2998 colon, 103%. Besides, the growth in the experiment with KM12 colon was 104%.
As for `COC(=O)c1cc(-c2cc(OC)c(OC)c(OC)c2)[nH]c1N/N=C/c1c(Cl)cccc1Cl`, the growth in the experiment with T-47D breast is 9.55% (active); in the experiment on BT-549 breast it was 128%; in the experiment on MDA-MB-435 melanoma it was -2.15% (active); in the experiment on MCF7 breast, 7.14% (active); in the experiment on HCT-116 colon, 5.15% (active); in the experiment with HCC-2998 colon, -62% (active). Also, in the experiment with KM12 colon, the growth is 15%.
With `Cn1ncc(CC(=O)O)c1-n1nnc2cc(Cl)ccc2c1=O`, the growth in the experiment with T-47D breast is 102%; in the experiment with BT-549 breast it was 102%; in the experiment on MDA-MB-435 melanoma, 92.7%; in the experiment on MCF7 breast, 110%; in the experiment with HCT-116 colon it was 99.5%; in the experiment on HCC-2998 colon, 107%. Besides, the growth with KM12 colon was 102%.
